# Inconclusive results are not listed. The source made the active and inactive calls. How the source made its calls: active means hit-call score of the fitted dose curve at least 0.9, where 1 is the maximum; inconclusive means response in the unintended direction; inactive means score below 0.9.
# Target: human CYP1A1, CYP1A1 (gene 1543) (UniProt P04798)
# Assay: NVS_ADME_hCYP1A1: NovaScreen (NVS) CYP450-related Enzyme Activity (ADME) Assay for human CYP1A1 (AID 2283100)
# Description: NVS_ADME_hCYP1A1 is a biochemical, single-readout assay that uses extracted gene-proteins in a cell-free assay. Measurements were taken 1 hour after chemical dosing in a 96-well plate.NVS_ADME_hCYP1A1 is one of one assay component(s) measured or calculated from the NVS_ADME_hCYP1A1 assay. It is designed to make measurements of enzyme activity, a form of enzyme reporter, as detected with fluorescence intensity signals by Fluorescence technology.Data from the assay component NVS_ADME_hCYP1A1 was analyzed into 1 assay endpoint. This assay endpoint, NVS_ADME_hCYP1A1, was analyzed in the positive analysis fitting direction relative to Acetonitrile as the negative control and baseline of activity. Using a type of enzyme reporter, loss-of-signal activity can be used to understand changes in the enzymatic activity as they relate to the gene CYP1A1. Furthermore, this assay endpoint can be referred to as a primary readout, because this assay has produced multiple assay endpoints where this one serves a enzymatic activity function. To generalize the intended target to other relatable targets, this assay endpoint is annotated to the cyp intended target family, where the subfamily is xenobiotic metabolism.
# Binding assays used specific radioligands (tritiated, iodinated) with non-radioactive competitive displacement ligands in agonist or antagonist protocols (as indicated) and various reference compounds and inhibitors to titrate specific binding to receptors and transporters. Most enzyme assays (CYPs, kinases, phosphatases, proteases, HDACs) used recombinant protein and specific substrates (fluorescence mostly, some colorimetric and radioactive) and inhibitors, followed by a biochemical separation of substrate and product. All assays for the biochemical HTS were initially run in duplicate at a single concentration (10 uM for CYP450 assays and 25 uM for all others). Assay-chemical combinations meeting a pre-defined threshold (e.g., 30% inhibition and other criteria defined below) were then run in singleton concentration-response format with maximum concentration of 20 uM for CYPs and 50 uM for all others. Each assay was run with positive and negative controls, and concurrent controls on every plate. The follow-up (secondary) screen tested active chemical-pairs in concentration series, as well as a few additional assays not tested in the primary screen, some selected negative inactives, and several cases re-run in the concentration series for confirmatory purposes.
# human CYP1A1, CYP1A1 (gene 1543), sequence (P04798 whole entry, looked up): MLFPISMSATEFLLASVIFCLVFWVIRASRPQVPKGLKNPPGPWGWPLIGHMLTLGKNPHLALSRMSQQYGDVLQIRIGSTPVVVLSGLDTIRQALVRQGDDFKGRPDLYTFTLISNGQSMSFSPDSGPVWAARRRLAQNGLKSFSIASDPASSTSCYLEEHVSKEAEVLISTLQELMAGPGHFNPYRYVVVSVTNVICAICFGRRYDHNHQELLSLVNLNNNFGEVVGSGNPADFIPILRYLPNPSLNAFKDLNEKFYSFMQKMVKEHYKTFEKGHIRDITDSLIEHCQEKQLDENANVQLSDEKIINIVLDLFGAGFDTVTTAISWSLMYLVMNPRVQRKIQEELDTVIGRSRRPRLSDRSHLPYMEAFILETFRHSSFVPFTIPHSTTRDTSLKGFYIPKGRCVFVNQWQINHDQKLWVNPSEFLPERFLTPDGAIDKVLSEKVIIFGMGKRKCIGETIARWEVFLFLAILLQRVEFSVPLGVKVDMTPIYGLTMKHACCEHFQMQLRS
Structure (SMILES),AC50,outcome
CCOP(=S)(OCC)SCn1c(=O)oc2cc(Cl)ccc21,0.513 µM (active),–
CCCCOC(=O)c1ccccc1C(=O)OCCCC,–,inactive
OC(c1ccc(Cl)cc1)(c1cncnc1)c1ccccc1Cl (stereo unspecified),8.07 µM (active),–
CCOC(=O)CC(SP(=S)(OC)OC)C(=O)OCC (stereo unspecified),2.87 µM (active),–
C=CC1(C)OC(=O)N(c2cc(Cl)cc(Cl)c2)C1=O (stereo unspecified),–,inactive
CCNc1nc(Cl)nc(NC(C)C)n1,–,inactive
N#CC(CCc1ccc(Cl)cc1)(Cn1cncn1)c1ccccc1 (stereo unspecified),–,inactive
O=C(Nc1ccccc1)Nc1ccnc(Cl)c1,9.34 µM (active),–
CC1COC(Cn2cncn2)(c2ccc(Oc3ccc(Cl)cc3)cc2Cl)O1 (stereo unspecified),1.63 µM (active),–
CCOC(=O)C(Cl)Cc1cc(-n2nc(C)n(C(F)F)c2=O)c(F)cc1Cl (stereo unspecified),5.46 µM (active),–
CON(C)C(=O)Nc1ccc(Cl)c(Cl)c1,3.72 µM (active),–
COP(=S)(OC)Oc1nc(Cl)c(Cl)cc1Cl,–,inactive
CCNc1nc(Cl)nc(NCC)n1,–,inactive
CCCC1COC(Cn2cncn2)(c2ccc(Cl)cc2Cl)O1 (stereo unspecified),7.82 µM (active),–
COC(=O)N(OC)c1ccccc1COc1ccn(-c2ccc(Cl)cc2)n1,1.87 µM (active),–
CS/C(C)=N/OC(=O)N(C)SN(C)C(=O)O/N=C(\C)SC,10 µM (active),–

# From PubChem BioAssay (EPA / NIEHS)
